What all share (experiment): NCI-60 one-dose screen, 48 h (100 = growth as untreated, 0 = no growth, -100 = all killed)
Conditions in all cases: 10 µM unless noted

For experiment [1], the system named is DU-145 prostate.
Experiment [2] relates to K-562 leukemia.
Experiment [3] has as its system MALME-3M melanoma.
For experiment [4], the system named is MDA-MB-231 breast.
For experiment [5], the system named is RXF 393 renal.
Experiment [6] concerns SF-268 CNS.
For experiment [7], the system named is SF-295 CNS.
The subject of experiment [8] is SF-539 CNS.
The subject of experiment [9] is M14 melanoma.

Consider 30 compounds from PubChem BioAssay (NCI).

This is part of a sample that, as a whole, favours compounds with a hit. Of some 83,000 tested, about 20% had one in any assay.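 For each line, cells grew in 96-well plates with the test compound present at a single concentration for 48 hours.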 Values without a mark were called inactive. Active and inactive are the calls of the source. The calls were made as follows: active = growth percent below 10; inactive = the rest.

In the case of `Cc1ccc2nc(-c3c(CCCO)noc3N)[nH]c(=O)c2c1`, the growth in experiment [1] was 117%; in experiment [2], 68%; in [3] it was 96.6%; in experiment [4], 105%; in experiment [5] it was 153%; in experiment [6], 111%. Further, the growth in experiment [7] is 99.6%; in experiment [8], 97.3%; in [9] it was 107%.

As for `Cc1sc2nc(CSc3nnc(-c4ccco4)o3)[nH]c(=O)c2c1C`, the growth in experiment [1] is 114%; in experiment [2], 75.6%; in experiment [3] it was 128%; in [4], 106%; in [5], 98.3%; in experiment [6], 106%. For the same compound, the growth in experiment [7] was 107%; in experiment [8], 122%; in experiment [9], 122%.

Take `CCOC(=O)CC/C(C)=N\Nc1ccc([N+](=O)[O-])cc1`: the growth was 88.6% in [1]; 6.98% (active) in experiment [2]; 104% in experiment [3]; 80.8% in [4]; 97.5% in experiment [5]; 73.5% in [6]. Further, the growth is 60% in experiment [7], 69.8% in experiment [8] and 29.3% in [9].

For the compound `CCN1C(=O)N[C@H]2[C@@H]3NC(=O)c4ccc(Cl)n4[C@@H]3C[C@]21O`, the growth in [1] was 5.1% (active); in experiment [2], 3.13% (active); in [3], -1.41% (active); in experiment [4], -3.51% (active); in [5], 10.2%; in [6], 5.4% (active). The growth in [7] is 0.996% (active); in [8], -33.5% (active); in experiment [9], -21.3% (active).

Turning to `Cc1cc(NC(=O)COC(=O)c2sc3cc(F)ccc3c2Cl)no1`, the growth is 116% in [1]; 111% in [2]; 100% in experiment [3]; 98.6% in [4]; 32.6% in experiment [5]; 120% in experiment [6]. Further, the growth was 112% in experiment [7], 105% in experiment [8] and 102% in experiment [9].

With `N#Cc1c(NC(=O)c2ccc([N+](=O)[O-])o2)[n+]([O-])c2cc(F)c(F)cc2[n+]1[O-]`, the growth in experiment [1] was 126%; in [2], 92.2%; in experiment [3], 125%; in experiment [4] it was 114%; in experiment [5], 1.39% (active); in [6], 120%. Moreover, the growth in [7] is 97%; in experiment [8], 137%; in experiment [9] it was 112%.

With `Cc1c(C2=NNC(c3ccc4c(c3)OCO4)C2)[n+]([O-])c2ccccc2[n+]1[O-]` (stereo not given), the growth in experiment [1] was 103%; in [2] it was 91.2%; in experiment [3], 154%; in [4], 102%; in [5], 96.4%; in experiment [6], 114%. Also, the growth was 105% in [7], 96.2% in experiment [8] and 99.6% in [9].

For `CCCCC[C@@H]1Cc2cc(O)c(C(=O)O)c3c2[C@H](C[C@@]2(CCCO2)O3)O1`, the growth in experiment [1] is 111%; in [2], 58.1%; in experiment [3], 121%; in experiment [4] it was 101%; in experiment [5], 73.4%; in experiment [6], 116%. The growth was 101% in experiment [7], 103% in experiment [8] and 103% in experiment [9].

Take `CCN(CC)CCCNc1nc(C)cc(Nc2ccc3nc(C)cc(N)c3c2)n1`: the growth in experiment [1] is 116%; in experiment [2], 106%; in experiment [3], 107%; in experiment [4], 103%; in [5], 117%; in [6], 92.9%. Also, the growth in experiment [7] is 95.1%; in experiment [8] it was 103%; in experiment [9], 96.6%.

Take `O=C(OCCCCOC(=O)n1cnc2ccccc21)n1cnc2ccccc21`: the growth in experiment [1] was 105%; in experiment [2] it was 101%; in experiment [3] it was 101%; in experiment [4], 94.7%; in [5], 107%; in experiment [6] it was 98.8%. The growth in experiment [7] was 98.3%; in [8], 102%; in experiment [9], 102%.

Take `NC(=O)c1ccc2c(c1)OCO2`: the growth is 108% in experiment [1]; 115% in [2]; 98.3% in experiment [3]; 100% in experiment [4]; 94.5% in experiment [5]; 97.2% in experiment [6]. The growth in experiment [7] is 96.5%; in experiment [8], 104%; in experiment [9], 101%.

As for `CN1CCN(CCCOc2ccc3nc(Nc4ccc(C(F)(F)F)c(Cl)c4)ccc3c2)CC1`, the growth in experiment [1] was 20.1%; in experiment [2], -47.2% (active); in experiment [3], -47.1% (active); in experiment [4], -53.3% (active); in [5], 6.61% (active); in [6], 11.5%. The growth in experiment [7] was -52.8% (active); in experiment [8], -49% (active); in experiment [9], -19.8% (active).

With `CCOC(=O)/C=C\C(=O)NC(N)=O`, the growth in [1] was 106%; in [2], 94.4%; in experiment [3], 102%; in experiment [4], 103%; in [5], 101%; in experiment [6] it was 106%. Also, the growth in [7] was 106%; in [8], 108%; in experiment [9], 96.7%.

In the case of `O=C(/C=C/CN1CCOCC1)Nc1cc2c(Nc3cccc(Cl)c3F)ncnc2cc1OCCOC(F)F`, the growth was 49.5% in experiment [1]; 76% in [2]; 64.4% in experiment [3]; 68.6% in experiment [4]; 68.4% in experiment [5]; 65.2% in experiment [6]. The growth in experiment [7] is 81.2%; in experiment [8] it was 81.4%; in [9], 94.3%.

Turning to `CS(=O)(=O)N(c1cc(-c2ccc3ncnc(Nc4cccc(Cl)c4)c3c2)cnc1Cl)S(C)(=O)=O`, the growth in [1] is 21.6%; in experiment [2], 26.5%; in experiment [3], -24.7% (active); in [4], 7.55% (active); in [5], -20.1% (active); in experiment [6], 24%. In addition, the growth in experiment [7] is -4.24% (active); in experiment [8] it was -8.58% (active); in [9] it was 21.8%.

Regarding `O=C(Nc1ccc(F)cc1)c1cc([N+](=O)[O-])ccc1O`, the growth in [1] is 78.3%; in experiment [2], 45.3%; in [3], 37.4%; in [4], 65.9%; in experiment [5], 68.2%; in experiment [6] it was 72.9%. Also, the results for the growth in [7], in experiment [8] and in experiment [9] were 78.6%, 47.3% and 75.7%, respectively.

In the case of `Cc1ccccc1C(=O)c1ccccc1C(=O)O`, the growth in [1] was 110%; in experiment [2], 106%; in experiment [3], 109%; in [4], 115%; in experiment [5] it was 118%; in [6], 106%. Besides, the growth in experiment [7] is 109%; in experiment [8] it was 105%; in [9] it was 96.3%.

In the case of `CC1Cc2c(N(C)C)ncnc2N(C)c2ccc(O)cc21` (stereo not given), the growth in experiment [1] was 101%; in experiment [2], 36.5%; in [3] it was 89.5%; in experiment [4] it was 87.2%; in [5] it was 95.2%; in [6], 87.4%. Also, the figures for the growth in [7], in [8] and in [9] were 91.8%, 91.3% and 73.7%, respectively.

As to `COc1ccc(C2NC3=C(CCCC3)C(C#N)(C#N)C2(C#N)C#N)cc1` (stereo not given), the growth in [1] was 94.2%; in experiment [2] it was 12.5%; in experiment [3], 71.6%; in experiment [4], 70.1%; in experiment [5], 93.8%; in experiment [6], 97.8%. Also, the growth in experiment [7] was 99.7%; in experiment [8], 101%; in experiment [9], 90.7%.

As for `CN(C)C/C=C/C(=O)Nc1cc2c(Nc3cccc(Cl)c3F)ncnc2cc1OCCOC(F)F`, the growth in [1] was 31.3%; in experiment [2], 18.1%; in experiment [3] it was 38.5%; in experiment [4], 17.6%; in [5], 6.09% (active); in experiment [6], 41.9%. The figures for the growth in experiment [7], in experiment [8] and in [9] were 55.2%, 36.7% and 67.5%, respectively.

For `O=S(=O)(NCCCNc1cc(-c2cn(-c3ccccc3)nc2-c2cccc(O)c2)ccn1)c1ccc(C(F)(F)F)cc1`, the growth in [1] is 60.8%; in experiment [2], 3.42% (active); in experiment [3], 22.7%; in experiment [4], 4.73% (active); in [5], 24.7%; in experiment [6], 44.1%. In addition, the results for the growth in experiment [7], in [8] and in [9] were -3.81% (active), 36.7% and 23.5%, respectively.

In the case of `CC1(C)OC2COC3(C(=O)O)OC(C)(C)OC3C2O1` (stereo not given), the growth in [1] was 108%; in experiment [2] it was 101%; in experiment [3], 109%; in experiment [4], 88.3%; in [5], 111%; in experiment [6], 95.9%. Moreover, the growth is 103% in experiment [7], 101% in experiment [8] and 99.9% in [9].

In the case of `OC1CC2c3ccccc3C1c1ccccc12` (stereo not given), the growth in experiment [1] was 117%; in experiment [2], 111%; in [3] it was 110%; in [4], 110%; in experiment [5], 111%; in experiment [6] it was 105%. Moreover, the figures for the growth in experiment [7], in [8] and in [9] were 107%, 108% and 98.4%, respectively.

In the case of `CC(CCc1ccccc1)NC(=O)c1n[nH]c(=O)c2ccccc12` (stereo not given), the growth in experiment [1] was 110%; in experiment [2], 77.3%; in experiment [3], 116%; in experiment [4] it was 101%; in experiment [5], 144%; in experiment [6], 112%. Also, the values for the growth in [7], in experiment [8] and in [9] were 107%, 98.6% and 104%, respectively.

Consider `COc1ncc(-c2ccc3ncnc(Nc4cccc(Cl)c4)c3c2)cc1N(S(C)(=O)=O)S(C)(=O)=O`, for which the growth is 54.8% in experiment [1]; 94.2% in [2]; 44.8% in experiment [3]; 67.3% in [4]; 68.8% in [5]; 73.2% in [6]. The growth was 76% in experiment [7], 76.2% in experiment [8] and 73.7% in experiment [9].

As for `CN(C)C/C=C/C(=O)Nc1cc2c(Nc3ccc(F)c(Cl)c3F)ncnc2cc1OCCOC(F)F`, the growth is 10.4% in [1]; 5.47% (active) in [2]; 35.3% in experiment [3]; -1.17% (active) in experiment [4]; -29.4% (active) in experiment [5]; 14.4% in experiment [6]. The growth in experiment [7] was 33.7%; in experiment [8], 9.19% (active); in [9] it was 41.5%.

On to `C=C1C(=O)O[C@H]2[C@H]1CC/C(COC(=O)NCCc1cccc(OC)c1)=C\CC[C@@]1(C)O[C@@H]21`, for which the growth in [1] is 16.5%; in experiment [2], 11.5%; in [3] it was 85.3%; in experiment [4] it was 29.4%; in experiment [5], -2.81% (active); in experiment [6], 55.4%. In addition, the values for the growth in experiment [7], in experiment [8] and in experiment [9] were 89.2%, 38.9% and 29.9%, respectively.

For the compound `O=C(Cc1n[nH]c(=O)c2ccccc12)OCc1c(Cl)cccc1Cl`, the growth in experiment [1] is 130%; in experiment [2] it was 46.4%; in experiment [3], 100%; in experiment [4], 72.9%; in experiment [5] it was 52.5%; in [6] it was 60.9%. Further, the growth in experiment [7] is 55.1%; in experiment [8], 94.9%; in [9] it was 97.4%.

In the case of `COc1ccc(/C=C/C(=O)/C=C/c2cc3ccc(Cl)cc3[nH]c2=O)cc1`, the growth was 88.2% in [1]; 53.2% in experiment [2]; 107% in experiment [3]; 59.4% in [4]; 86.9% in experiment [5]; 86.5% in experiment [6]. Besides, the growth in experiment [7] is 94.8%; in [8], 92%; in [9], 86.4%.

With `O=C(CNC(=O)c1cccc2ccccc12)Nc1ccccc1Oc1ccccc1`, the growth in experiment [1] was 3.85% (active); in experiment [2] it was 7.84% (active); in experiment [3], 71.8%; in [4] it was 15%; in experiment [5], 31.1%; in [6], 18.1%. The results for the growth in [7], in experiment [8] and in [9] were 13.6%, 1.63% (active) and 17.2%, respectively.
